Results filed as inconclusive are left out. The source holds several records for some structures; these can differ, active in one and inactive in another. Calls of active or inactive are those of the source. How the source made its calls, unless noted: active means hit-call score of the fitted dose curve at least 0.9, where 1 is the maximum; inconclusive means response in the unintended direction; inactive means score below 0.9.
Assays:
[1] = molecular target: human Vascular Endothelial Growth Factor Receptor 1 (VEGFR1), FLT1 (gene 2321) (UniProt P17948); assay: NVS_ENZ_hVEGFR1: NovaScreen (NVS) Enzymatic Assay for human Vascular Endothelial Growth Factor Receptor 1 (VEGFR1) (AID 2283226)
How it was run: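 Cell-free assay of recombinant human VEGFR1 kinase with substrate, measured 1 h after dosing; fluorescence with electrophoretic mobility-shift separation of substrate and product, referenced to DMSO; primary screen at 25 uM in duplicate, actives then run in concentration series.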

[2] = tested on: DIO3 (gene 1735); assay: CCTE_GLTED_hDIO3: CCTE's human Deiodinase 3 (DIO3) Inhibition Assay, Great Lakes Toxicology and Ecology Division (GLTED) Lab (AID 2284055);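 further: potency is for inhibition seen as loss of released iodide signal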
How it was run: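 Absorbance from the Sandell-Kolthoff reaction reports iodide released by human DIO3 during a 3-hour incubation with chemical. Inhibition scored as signal loss against DMSO controls.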

[3] = molecular target: Estrogen receptor (Homo sapiens) (UniProt P03372); assay: CCTE_Deisenroth_AIME_384WELL_LUC_Active: CCTE's 384-well Estrogen Receptor Transactivation Assay with AIME metabolic competence (ERTA luciferase; metabolism positive), Deisenroth Lab (AID 2284030)
How it was run: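 AIME metabolism-positive mode: chemicals 0.002 - 200 uM, 2 h with alginate-bound PB/BNF-induced rat S9 → medium to VM7Luc4E2 ERTA, 24 h → luciferase. Positive fit vs 17beta-estradiol; n=4 typical.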

[4] = molecular target: Estrogen receptor (Homo sapiens) (UniProt P03372); assay: CCTE_Deisenroth_AIME_384WELL_LUC_Inactive: CCTE's 384-well Estrogen Receptor Transactivation Assay without AIME metabolic competence (ERTA luciferase; metabolism negative), Deisenroth Lab (AID 2284038);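 further: VM7Luc4E2 breast cells given medium preincubated 2 h with S9-free microspheres; hits raise estrogen receptor luciferase signal so potencies reflect agonists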
How it was run: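 Metabolism-negative mode: chemicals (10-point, 0.002–200 uM) held 2 h with alginate-water microspheres, then conditioned medium applied to VM7Luc4E2 cells for 24 h. Luciferase induction referenced to 17beta-estradiol.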

[5] = molecular target: Estrogen receptor (Homo sapiens) (UniProt P03372); assay: CCTE_Deisenroth_AIME_384WELL_LUC_Shift: CCTE's 384-well Estrogen Receptor Transactivation Assay with AIME metabolic competence data shift (ERTA luciferase; difference in metabolism positive and negative), Deisenroth Lab (AID 2284041; active means hit-call score of the fitted dose curve at least 0.9, where 1 is the maximum; inactive means score below 0.9;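 further: shift is response with S9 minus without S9 so positive means metabolism raised ER signal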)
How it was run: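 Test chemicals (0.002–200 uM, 10-point) were pre-incubated 2 h with alginate microspheres containing phenobarbital/beta-naphthoflavone-induced male Sprague Dawley rat liver S9 or water, then medium was transferred to VM7Luc4E2 cells for 24 h luciferase readout; shift = S9-positive minus S9-negative normalized response.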

[6] = molecular target: Cytochrome P450 2C19 (Homo sapiens) (UniProt P33261); assay: NVS_ADME_hCYP2C19: NovaScreen (NVS) CYP450-related Enzyme Activity (ADME) Assay for human CYP2C19 (AID 2283113);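 further: potency for inhibition seen as loss of fluorescent signal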
How it was run: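 Fluorescence intensity was measured 1 hour after chemicals were added to insect-cell-derived recombinant CYP2C19 with fluorogenic substrate. Decreased signal versus acetonitrile control was taken as reduced enzyme activity; initial testing used 10 uM in duplicate.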

[7] = TOX21_PR_BLA_Followup_Agonist_viability: Viability Assessment in the Tox21 HEK293 Progesterone Receptor (PR) Agonism Beta-lactamase Follow-Up Assay (AID 2283935);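 further: cells exposed to compound for 16 hr at 37 °C; signal loss means lower viability so actives are cytotoxic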
How it was run: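 HEK293T PR-UAS-bla, 3,000 cells/well, 2% CS-FBS; 6 hr pre-incubation; cpd in DMSO, 16 hr 37C; LiveBLAzer 2 hr RT, then CellTiter-Glo 30 min RT, luminescence. Decrease = lost viability.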

[8] = TOX21_PR_BLA_Followup_Antagonist_viability: Viability Assessment in the Tox21 HEK293 Progesterone Receptor (PR) Antagonism Beta-lactamase Follow-Up Assay (AID 2283936);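 further: hits lower the luminescence signal meaning cytotoxicity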
How it was run: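 PR-UAS-bla HEK293T cells (3,000/well, 2% charcoal-stripped FBS) given compound plus R5020 agonist, 16 h at 37C. CellTiter-Glo added after bla read, 30 min at room temperature; luminescence loss indicates cytotoxicity.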

[9] = TOX21_PR_LUC_Followup_Antagonist_viability: Viability Assessment in the Tox21 HEK293 Progesterone Receptor (PR) Antagonism Luciferase Follow-Up Assay (AID 2283940)
How it was run: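 Multiplexed viability counter-screen: after 5 days in charcoal-stripped-FBS medium, HEK293-PR-A-luc cells are plated, pinned with DMSO-dissolved compounds for 16 h at 37C, and ATP content is quantified luminescently via CellTiter-Glo.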

[10] = TOX21_PR_LUC_Followup_Agonist_viability: Viability Assessment in the Tox21 HEK293 Progesterone Receptor (PR) Agonism Luciferase Follow-Up Assay (AID 2283941);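 further: loss of signal means cytotoxicity so actives lower viability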
How it was run: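 Cells were kept 5 days in charcoal-stripped serum medium before plating HEK293-PR-A-luc at 3,000 cells/well. After 5 h they received DMSO-dissolved compound and incubated 16 h at 37C. Viability was taken from CellTiter-Glo ATP luminescence.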

[11] = molecular target: Estrogen receptor (Homo sapiens) (UniProt P03372); assay: NVS_NR_hER: NovaScreen (NVS) Nuclear Receptor Binding Assay for human Estrogen Receptor (ER) (AID 2283348)
How it was run: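 Scintillation signal from bound radioligand was measured 18 hours after chemical addition to cell-free MCF7 protein extracts, with DMSO as baseline. Activity was scored as signal loss; compounds ran first at 25 uM in duplicate.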

[12] = molecular target: mouse Peroxisome Proliferator-activated Receptor gamma (PPARg), Pparg (gene 19016) (UniProt P37238); assay: ATG_mPPARg_XSP2: Attagene TRANS-FACTORIAL Multi-Species (XSP2) HepG2 Assay for mouse Peroxisome Proliferator-activated Receptor gamma (PPARg) (AID 2283830);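 further: hits are gains in reporter mRNA above DMSO so AC50 marks activation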
How it was run: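 HepG2 cells transiently transfected with GAL4-UAS reporter units for chimeric NR-Gal4 proteins including mouse PPARg, exposed 24 h; medium contained 3 nM 6-alpha-fluorotestosterone and 1.5 nM norgestrel. Reporter mRNA quantified by RT-PCR, HpaI digestion and capillary electrophoresis, vs DMSO.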

[13] = molecular target: zebrafish Thyroid Hormone Receptor alpha (TRa), thraa (gene 30670) (UniProt Q98867); assay: ATG_zfTRa_XSP2: Attagene TRANS-FACTORIAL Multi-Species (XSP1) HepG2 Assay for zebrafish Thyroid Hormone Receptor alpha (TRa) (AID 2283832);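 further: actives raise zebrafish TRa-Gal4 reporter transcript above DMSO baseline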
How it was run: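 Transient transfection of human HepG2 with GAL4-UAS reporter units, then 24 h chemical treatment. RNA isolated, reverse-transcribed, PCR-amplified, FAM-labelled, HpaI-digested and run on capillary electrophoresis. Gain-of-signal relative to DMSO.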

[14] = molecular target: human CYP2D6, CYP2D6 (gene 1565) (UniProt P10635); assay: NVS_ADME_hCYP2D6: NovaScreen (NVS) CYP450-related Enzyme Activity (ADME) Assay for human CYP2D6 (AID 2283107)
How it was run: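 Insect-cell recombinant enzyme + fluorogenic substrate, cell-free; 1 h incubation; fluorescence intensity readout. Acetonitrile = neg. ctrl/baseline. Single-point 10 uM, duplicate; follow-up concentration series.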

[15] = molecular target: human Esterase Plasma (ES), BCHE (gene 590) (UniProt P06276); assay: NVS_ENZ_hES: NovaScreen (NVS) Enzymatic Assay for human Esterase Plasma (ES) (AID 2283157)
How it was run: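 Chemicals were added to plasma-extracted human enzyme in a cell-free format, and activity was read colorimetrically after 0.25 hour. Activity loss was referenced to DMSO; concentration-response top dose was 50 uM.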

[16] = molecular target: rat Adrenergic Receptor, Alpha 2 (Adra2), Non-selective Binding, Adra2a (gene 25083) (UniProt P22909); assay: NVS_GPCR_rAdra2_NonSelective: NovaScreen (NVS) G Protein-Coupled Receptor Assay for rat Adrenergic Receptor, Alpha 2 (Adra2), Non-selective Binding (AID 2283299)
How it was run: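 Rat cortical membranes, radioligand competitive displacement read by filter-based scintillation counting 1.25 hours after dosing. Primary screen in duplicate at 25 uM; actives followed up in concentration series.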

[17] = NVS_IC_rCaBTZCHL: NovaScreen (NVS) Ion Channel Assay for Calcium Channel, Type L, Benzothiazepine Site (CaBTZCHL) (AID 2283337)
How it was run: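 Scintillation counting of filter-bound radioligand gave the read-out, with reduced binding versus DMSO scored as activity. Membranes came from rat cortex and were read 1.5 h after compound addition. Chemicals were screened first in duplicate at 25 uM.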

[18] = molecular target: guinea pig Sigma Receptor, Non-selective Binding, SIGMAR1 (gene 100135589) (UniProt Q60492); assay: NVS_OR_gSIGMA_NonSelective: NovaScreen (NVS) Nuclear Receptor Binding Assay for guinea pig Sigma Receptor, Non-selective Binding (AID 2283367)
How it was run: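 gp brain membr., radioligand displacement, 1 h, filtration + scint. counting; DMSO = baseline; 25 uM x2 primary, conc.-response confirm.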

[19] = molecular target: rat Serotonin Transporter (SERT), Slc6a4 (gene 25553) (UniProt P31652); assay: NVS_TR_rSERT: NovaScreen (NVS) Transporter Assay for rat Serotonin Transporter (SERT) (AID 2283375)
How it was run: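 Filtration-based radiodetection quantified loss of specific radioligand binding in rat forebrain membranes after 1 hour of chemical exposure, relative to DMSO. Chemicals were first tested in duplicate at 25 uM.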

[20] = tested on: guinea pig Dopamine Transporter (DAT), gene 100714898; assay: NVS_TR_gDAT: NovaScreen (NVS) Transporter Assay for guinea pig Dopamine Transporter (DAT) (AID 2283369);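 further: active compounds lower bound radioligand signal relative to DMSO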
How it was run: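 Scintillation counts of filter-retained radioligand report binding to guinea pig striatal membranes after 2 h. Activity scored as signal loss relative to DMSO, first at 25 uM in duplicate, then in concentration series to 50 uM.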

Estrogen receptor (Homo sapiens), sequence (P03372 whole entry, looked up): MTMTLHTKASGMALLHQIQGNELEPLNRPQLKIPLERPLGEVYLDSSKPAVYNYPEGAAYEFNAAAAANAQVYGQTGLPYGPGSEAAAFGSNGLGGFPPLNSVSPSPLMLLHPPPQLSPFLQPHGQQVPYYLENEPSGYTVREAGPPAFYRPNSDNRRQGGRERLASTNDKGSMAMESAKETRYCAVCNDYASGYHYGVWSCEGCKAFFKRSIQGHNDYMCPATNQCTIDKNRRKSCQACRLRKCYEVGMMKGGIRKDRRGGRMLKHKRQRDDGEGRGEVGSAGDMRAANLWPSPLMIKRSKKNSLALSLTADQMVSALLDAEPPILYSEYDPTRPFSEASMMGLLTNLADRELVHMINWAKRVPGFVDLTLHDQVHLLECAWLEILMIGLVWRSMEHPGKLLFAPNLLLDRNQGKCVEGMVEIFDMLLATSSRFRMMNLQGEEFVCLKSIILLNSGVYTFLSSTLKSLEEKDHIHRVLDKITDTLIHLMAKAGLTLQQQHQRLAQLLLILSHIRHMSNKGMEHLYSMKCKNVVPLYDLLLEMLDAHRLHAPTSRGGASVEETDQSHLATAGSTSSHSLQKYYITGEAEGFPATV
zebrafish Thyroid Hormone Receptor alpha (TRa), thraa (gene 30670), sequence (Q98867 whole entry, looked up, the tested form may be a part): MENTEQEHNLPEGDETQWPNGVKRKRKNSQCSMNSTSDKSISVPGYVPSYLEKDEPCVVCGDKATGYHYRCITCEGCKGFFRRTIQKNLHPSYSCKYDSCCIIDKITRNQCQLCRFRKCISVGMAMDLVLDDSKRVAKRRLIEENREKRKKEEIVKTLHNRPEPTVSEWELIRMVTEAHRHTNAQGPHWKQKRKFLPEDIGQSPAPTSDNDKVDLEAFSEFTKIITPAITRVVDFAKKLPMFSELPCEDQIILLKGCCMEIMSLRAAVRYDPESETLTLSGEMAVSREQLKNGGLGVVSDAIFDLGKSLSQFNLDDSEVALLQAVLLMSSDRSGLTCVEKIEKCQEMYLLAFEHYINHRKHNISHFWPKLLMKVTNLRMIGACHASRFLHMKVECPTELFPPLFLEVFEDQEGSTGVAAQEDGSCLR
human CYP2D6, CYP2D6 (gene 1565), sequence (P10635 whole entry, looked up): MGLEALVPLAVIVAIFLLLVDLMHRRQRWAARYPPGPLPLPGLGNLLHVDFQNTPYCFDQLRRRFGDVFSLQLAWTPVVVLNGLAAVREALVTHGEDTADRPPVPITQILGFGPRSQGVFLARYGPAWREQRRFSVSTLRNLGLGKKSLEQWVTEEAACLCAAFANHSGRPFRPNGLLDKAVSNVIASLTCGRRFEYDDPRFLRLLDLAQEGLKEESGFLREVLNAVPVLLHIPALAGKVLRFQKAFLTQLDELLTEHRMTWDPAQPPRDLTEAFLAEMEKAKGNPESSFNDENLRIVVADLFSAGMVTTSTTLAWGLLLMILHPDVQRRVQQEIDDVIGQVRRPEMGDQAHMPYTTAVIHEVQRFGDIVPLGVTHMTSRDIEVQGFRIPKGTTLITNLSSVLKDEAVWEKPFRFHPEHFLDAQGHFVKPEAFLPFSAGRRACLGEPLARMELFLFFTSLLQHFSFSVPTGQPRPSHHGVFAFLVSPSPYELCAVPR
guinea pig Sigma Receptor, Non-selective Binding, SIGMAR1 (gene 100135589), sequence (Q60492 whole entry, looked up): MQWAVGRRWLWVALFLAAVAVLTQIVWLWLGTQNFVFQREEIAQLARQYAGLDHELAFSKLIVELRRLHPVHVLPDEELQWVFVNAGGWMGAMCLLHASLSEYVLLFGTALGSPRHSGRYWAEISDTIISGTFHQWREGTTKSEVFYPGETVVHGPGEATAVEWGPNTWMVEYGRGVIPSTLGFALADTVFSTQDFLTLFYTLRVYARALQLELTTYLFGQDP
human Esterase Plasma (ES), BCHE (gene 590), sequence (P06276 whole entry, looked up): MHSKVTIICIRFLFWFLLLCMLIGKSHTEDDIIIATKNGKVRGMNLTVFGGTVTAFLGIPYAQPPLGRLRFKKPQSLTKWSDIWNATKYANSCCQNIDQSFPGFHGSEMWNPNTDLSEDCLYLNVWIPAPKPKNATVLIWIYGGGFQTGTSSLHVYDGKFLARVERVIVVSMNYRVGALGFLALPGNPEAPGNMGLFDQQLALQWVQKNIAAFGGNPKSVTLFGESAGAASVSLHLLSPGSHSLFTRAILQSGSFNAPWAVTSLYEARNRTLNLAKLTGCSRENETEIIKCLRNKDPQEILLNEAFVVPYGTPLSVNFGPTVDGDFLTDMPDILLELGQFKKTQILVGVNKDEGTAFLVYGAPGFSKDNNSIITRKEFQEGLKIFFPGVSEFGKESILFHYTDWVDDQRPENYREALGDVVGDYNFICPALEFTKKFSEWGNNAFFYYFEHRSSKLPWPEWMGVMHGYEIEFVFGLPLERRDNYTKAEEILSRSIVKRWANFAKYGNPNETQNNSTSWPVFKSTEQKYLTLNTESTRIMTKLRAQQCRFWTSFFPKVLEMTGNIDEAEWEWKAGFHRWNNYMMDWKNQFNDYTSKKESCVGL
mouse Peroxisome Proliferator-activated Receptor gamma (PPARg), Pparg (gene 19016), sequence (P37238 whole entry, looked up, the tested form may be a part): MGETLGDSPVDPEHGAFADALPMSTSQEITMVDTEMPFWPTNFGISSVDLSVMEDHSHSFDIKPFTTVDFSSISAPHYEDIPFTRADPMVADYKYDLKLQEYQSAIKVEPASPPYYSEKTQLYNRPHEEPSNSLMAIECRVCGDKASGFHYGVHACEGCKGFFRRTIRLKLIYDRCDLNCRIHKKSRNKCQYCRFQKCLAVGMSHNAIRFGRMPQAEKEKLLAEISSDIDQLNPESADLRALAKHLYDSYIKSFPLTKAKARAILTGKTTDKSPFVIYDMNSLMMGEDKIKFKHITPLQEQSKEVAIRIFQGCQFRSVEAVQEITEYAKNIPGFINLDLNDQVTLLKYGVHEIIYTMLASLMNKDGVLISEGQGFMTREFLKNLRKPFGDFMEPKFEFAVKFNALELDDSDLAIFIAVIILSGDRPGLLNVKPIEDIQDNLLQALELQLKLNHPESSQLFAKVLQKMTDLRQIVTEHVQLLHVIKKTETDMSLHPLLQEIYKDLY
rat Adrenergic Receptor, Alpha 2 (Adra2), Non-selective Binding, Adra2a (gene 25083), sequence (P22909 whole entry, looked up): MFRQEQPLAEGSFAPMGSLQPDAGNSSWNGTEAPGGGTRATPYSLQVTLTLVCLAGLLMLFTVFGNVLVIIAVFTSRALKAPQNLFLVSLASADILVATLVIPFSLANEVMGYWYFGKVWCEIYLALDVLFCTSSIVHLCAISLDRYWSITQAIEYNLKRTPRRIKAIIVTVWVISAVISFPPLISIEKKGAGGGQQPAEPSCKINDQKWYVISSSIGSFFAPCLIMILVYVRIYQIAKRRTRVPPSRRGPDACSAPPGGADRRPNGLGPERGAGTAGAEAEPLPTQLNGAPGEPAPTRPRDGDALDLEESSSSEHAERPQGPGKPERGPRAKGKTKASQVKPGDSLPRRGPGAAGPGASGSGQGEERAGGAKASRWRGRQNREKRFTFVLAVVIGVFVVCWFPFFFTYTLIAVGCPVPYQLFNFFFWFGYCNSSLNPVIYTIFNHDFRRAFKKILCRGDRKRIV
rat Serotonin Transporter (SERT), Slc6a4 (gene 25553), sequence (P31652 whole entry, looked up): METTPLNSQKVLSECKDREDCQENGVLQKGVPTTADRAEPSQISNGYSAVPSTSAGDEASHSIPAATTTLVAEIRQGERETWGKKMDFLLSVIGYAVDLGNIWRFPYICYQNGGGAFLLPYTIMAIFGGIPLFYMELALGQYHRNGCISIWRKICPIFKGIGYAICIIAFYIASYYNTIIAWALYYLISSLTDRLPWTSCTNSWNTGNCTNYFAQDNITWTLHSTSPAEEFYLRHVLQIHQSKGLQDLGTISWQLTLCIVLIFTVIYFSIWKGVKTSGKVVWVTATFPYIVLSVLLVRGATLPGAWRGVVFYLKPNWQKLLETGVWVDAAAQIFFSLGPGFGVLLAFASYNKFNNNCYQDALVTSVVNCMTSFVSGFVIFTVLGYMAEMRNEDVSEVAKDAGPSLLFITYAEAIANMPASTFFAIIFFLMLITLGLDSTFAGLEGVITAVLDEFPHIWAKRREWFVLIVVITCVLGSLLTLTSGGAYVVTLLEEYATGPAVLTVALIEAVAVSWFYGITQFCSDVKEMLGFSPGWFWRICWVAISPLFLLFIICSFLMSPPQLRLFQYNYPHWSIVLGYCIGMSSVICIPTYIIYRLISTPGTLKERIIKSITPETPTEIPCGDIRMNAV

Question: For `CC(=O)CCc1ccccc1`, which outcome [1] is on record?
Answer: inactive

Question: For `COC(=O)[C@]1(C)CCC[C@@]2(C)[C@H]1CC=C1C=C(C(C)C)CC[C@@H]12`, which AC50 [2] is on record?
Answer: 36 µM (active)

Question: Which AC50 [3] does the source give for `CCCCCCC1CCC(=O)O1` (centres undefined) here?
Answer: 0.000244 µM (active)

Question: And the AC50 [4]?
Answer: 0.00129 µM (active)

Question: And the AC50 [5]?
Answer: 0.000196 µM (active)

Question: Which AC50 [6] does the source give for `CN(C)c1ccc(C(c2ccccc2)c2ccc(N(C)C)cc2)cc1` here?
Answer: 0.356 µM (active)

Question: Which outcome [7] does the source give for `C[C@H]1C[C@H]2[C@@H]3CCC4=CC(=O)C=C[C@]4(C)[C@@]3(F)[C@@H](O)C[C@]2(C)[C@@]1(O)C(=O)CO` here?
Answer: inactive

Question: What about the outcome [8] of the same compound?
Answer: inactive

Question: And the outcome [9]?
Answer: inactive

Question: What about the outcome [10] of the same compound?
Answer: inactive

Question: Which outcome [11] does the source give for `c1cc(N(CC2CO2)CC2CO2)ccc1Cc1ccc(N(CC2CO2)CC2CO2)cc1` (centres undefined) here?
Answer: inactive

Question: Which results are given for `c1cc[c]([Bi]([c]2ccccc2)[c]2ccccc2)cc1`?
Answer: outcome [7]: inactive; outcome [8]: inactive; outcome [9]: inactive; outcome [10]: inactive

Question: What does the source list for `Cc1cc(O)cc(C)c1Cl`?
Answer: AC50 [12]: 72.9 µM (active); outcome [12]: inactive; AC50 [13]: 100 µM (active); outcome [13]: inactive

Question: Which AC50 [11] does the source give for `Oc1ccc(Oc2ccccc2)cc1` here?
Answer: 6.92 µM (active)

Question: With `CC[N+](CC)(CC(=O)Nc1c(C)cccc1C)Cc1ccccc1` as the compound, how does the AC50 [14] read?
Answer: 0.132 µM (active)

Question: And the AC50 [15]?
Answer: 3.7 µM (active)

Question: What about the AC50 [16] of the same compound?
Answer: 18.7 µM (active)

Question: What about the AC50 [17] of the same compound?
Answer: 7.02 µM (active)

Question: And the AC50 [18]?
Answer: 12.7 µM (active)

Question: What about the outcome [19] of the same compound?
Answer: inactive

Question: What does the source list for `O=C(C(=O)c1ccccc1)c1ccccc1`?
Answer: outcome [17]: inactive; AC50 [20]: 3.77 µM (active)

Question: With `CN(C)CCC(c1ccc(Cl)cc1)c1ccccn1` (centres undefined) as the compound, how does the AC50 [14] read?
Answer: 5 µM (active)

Question: And the AC50 [15]?
Answer: 19.9 µM (active)

Question: What about the AC50 [16] of the same compound?
Answer: 13.9 µM (active)

Question: And the AC50 [18]?
Answer: 3.14 µM (active)

Question: And the AC50 [20]?
Answer: 3.05 µM (active)

Question: What about the AC50 [19] of the same compound?
Answer: 2.95 µM (active)

From PubChem BioAssay (EPA / NIEHS)
